# IDE exosite FP: exo-site inhibitors of human insulin-degrading enzyme | purified IDE, FL-6b probe fluorescence polarization; stronger effect = lower value | z-score at 20 µM | actives 6.3% (n = 17,000) | AID 1259349;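 active = z-score of -3 or lower, meaning strong loss of probe binding signal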;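 note: His-tagged human IDE residues 42-1019 made in E. coli with 30 nM FL-6b probe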
# Target sequence (P14735 42-1019 limits assumed): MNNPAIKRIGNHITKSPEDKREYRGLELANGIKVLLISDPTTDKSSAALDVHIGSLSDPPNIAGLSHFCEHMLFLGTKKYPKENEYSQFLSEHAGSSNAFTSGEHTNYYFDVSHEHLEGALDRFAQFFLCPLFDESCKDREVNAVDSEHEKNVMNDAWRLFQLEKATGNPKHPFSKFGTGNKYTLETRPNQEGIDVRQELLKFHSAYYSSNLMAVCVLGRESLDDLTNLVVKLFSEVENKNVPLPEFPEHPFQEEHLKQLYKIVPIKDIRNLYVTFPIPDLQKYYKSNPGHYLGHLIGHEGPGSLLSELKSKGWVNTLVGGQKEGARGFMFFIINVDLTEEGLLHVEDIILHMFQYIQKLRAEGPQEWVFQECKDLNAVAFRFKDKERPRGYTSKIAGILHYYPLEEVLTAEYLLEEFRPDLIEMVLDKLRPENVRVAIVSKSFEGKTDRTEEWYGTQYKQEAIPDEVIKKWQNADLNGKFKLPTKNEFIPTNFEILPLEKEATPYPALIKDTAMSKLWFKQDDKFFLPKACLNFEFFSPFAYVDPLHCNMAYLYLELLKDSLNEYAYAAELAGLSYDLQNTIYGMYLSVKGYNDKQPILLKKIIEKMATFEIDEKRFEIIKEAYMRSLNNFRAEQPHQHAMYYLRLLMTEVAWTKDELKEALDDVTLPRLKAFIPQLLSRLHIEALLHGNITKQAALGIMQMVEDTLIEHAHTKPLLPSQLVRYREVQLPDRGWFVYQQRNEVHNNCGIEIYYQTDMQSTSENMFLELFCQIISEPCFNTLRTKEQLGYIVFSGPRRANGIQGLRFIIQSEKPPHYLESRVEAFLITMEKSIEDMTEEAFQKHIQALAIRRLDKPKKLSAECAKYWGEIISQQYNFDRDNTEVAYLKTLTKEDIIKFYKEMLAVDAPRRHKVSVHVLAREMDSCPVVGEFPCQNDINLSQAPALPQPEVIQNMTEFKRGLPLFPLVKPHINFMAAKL
# * marks the source's active call; other numbers are inactive results; ! = not active in a repeat. This is one part of a sample in which hits are shown more often than they occur.
SMILES,IDE exosite FP
CCC(=O)NC[C@@H]1[C@@H](c2ccc(-c3cccc(F)c3)cc2)[C@H](CO)N1C(=O)CC,-0.67
COCC#Cc1ccc([C@@H]2[C@H](CO)N3C(=O)CN(C(=O)CN4CCOCC4)C[C@@H]23)cc1,0.78
C(=C\c1ccc(C2[C@H]3CNC[C@@H]2N3Cc2ccccn2)cc1)/c1ccccc1 (stereo not given in full),-3.8*!
Cc1cccc(-c2ccc([C@@H]3[C@@H](CO)N4CCCCN(S(=O)(=O)c5ccccc5C)C[C@H]34)cc2)c1,2.1
CN(C)CC#Cc1ccc([C@@H]2[C@@H](CO)N3CCCCN(CC4CC4)C[C@@H]23)cc1,0.01
Cc1ccccc1-c1ccc(C2[C@H]3CNC[C@@H]2N3S(=O)(=O)Cc2ccccc2)cc1 (stereo not given in full),-7.3*
CCCNC(=O)N1CC(=O)N2[C@@H](CO)[C@H](c3ccc(C#Cc4ccc(F)cc4)cc3)[C@@H]2C1,2.1
CO[C@H]1CN(C)C(=O)c2cc(NC(=O)c3ccc4c(c3)OCO4)ccc2OC[C@H](C)N(CCC(F)(F)F)C[C@H]1C,1.3
CC(=O)N1[C@H](CO)[C@H](c2ccc(C3=CCCC3)cc2)C12CN(C(=O)NC(C)C)C2,-0.3
CO[C@H](CN(C)C(=O)c1cc(Cl)cc(Cl)c1)[C@@H](C)CN(C(=O)Nc1ccc(F)cc1)[C@@H](C)CO,1.8
O=C(c1cccnc1)N1CCCCN2[C@H](C1)[C@H](c1ccc(C#Cc3cccnc3)cc1)[C@@H]2CO,-1.5
N#C[C@@H]1[C@@H](c2ccc(-c3ccccc3F)cc2)[C@H](CO)N1C(=O)C1CCC1,2.1
COC(=O)c1ccc(CN2CC(=O)N3[C@@H](CO)[C@H](c4ccc(-c5ccccc5)cc4)[C@@H]3C2)cc1,1.7
OC[C@H]1[C@H](c2ccc(-c3ccc(F)cc3)cc2)[C@@H]2CN(Cc3ccncc3)CCCCN12,2.9
COCC#Cc1ccc([C@H]2[C@@H](CO)N3CCCCN(C(=O)COC)C[C@H]23)cc1,2.6
COc1cccc(C#Cc2ccc([C@@H]3[C@@H](CO)N4C(=O)CN(C(=O)C5CC5)C[C@H]34)cc2)c1,-1.9
COCC(=O)N1CCCCN2[C@@H](CO)[C@H](c3ccc(C#Cc4ccccc4)cc3)[C@@H]2C1,-11*
O=C(C1CCCC1)N1CC(=O)N2[C@H](CO)[C@H](c3ccc(C#CC4CCCC4)cc3)[C@H]2C1,0.86
O=C(CC1CC1)N1CC(=O)N2[C@H](CO)[C@H](c3ccc(-c4cccnc4)cc3)[C@@H]2C1,0.24
OC[C@@H]1[C@H](c2ccc(-c3ccccc3F)cc2)[C@H]2CN(Cc3cncnc3)CCCCN12,-1.7
O=C(C1CCC1)N1CC(=O)N2[C@H](C1)[C@H](c1ccc(-c3cccnc3)cc1)[C@@H]2CO,0.94
COCC(=O)N1CC(=O)N2[C@H](CO)[C@@H](c3ccc(C#CC4CC4)cc3)[C@H]2C1,0.089
COc1ccc(C#Cc2ccc([C@@H]3[C@@H](CO)N4CCCCN(C(=O)c5ccncc5)C[C@H]34)cc2)cc1,1.7
O=C(Cc1ccncc1)N1CC(=O)N2[C@H](C1)[C@@H](c1ccc(C3=CCCC3)cc1)[C@@H]2CO,1.9
N#Cc1cccc(-c2ccc([C@H]3[C@@H](CO)N4CCCCN(C(=O)Nc5ccccc5)C[C@@H]34)cc2)c1,3.6
SMILES,IDE exosite FP
COc1ccccc1C#Cc1ccc([C@@H]2[C@@H](C#N)N(C(=O)C3CCC3)[C@@H]2CO)cc1,-4.6*
O=C(Cc1ccncc1)N1CC[C@@H]2[C@H](CO)Nc3ccc(-c4ccccc4F)cc3[C@@H]21,-0.73
COc1ccc(-c2ccc([C@H]3[C@H](C#N)N(C(=O)C4CCC4)[C@H]3CO)cc2)cc1,3.2
COCC(=O)N1[C@@H]2c3cccc(=O)n3C[C@@H]2[C@@H](CO)[C@@H]1C(=O)NCc1ccccc1,0.14
COc1ccccc1NC(=O)N1C[C@@H](O)COC[C@H]2O[C@@H](CC(=O)N3CCC(Cc4ccccc4)CC3)CC[C@@H]21,0.81
O=C(NC1CCCCC1)N1[C@@H]2CNC[C@H]1C2c1ccc(-c2ccccc2F)cc1 (stereo not given in full),-0.085
O=C(CC1CC1)N1CC(=O)N2[C@H](C1)[C@@H](c1ccc(-c3ccccc3)cc1)[C@@H]2CO,-8.9*
O=C(NC1CCCC1)N1CCCCN2[C@H](C1)[C@@H](c1ccc(/C=C/c3ccccc3)cc1)[C@@H]2CO,-9.6*
COc1ccc2c3c(n(C)c2c1)[C@@H](CO)N(C(=O)c1ccc(F)cc1)CC31CN(CC2CCOCC2)C1,-1.1
O=S(=O)(Cc1ccccc1)N1CCCCN2[C@H](CO)[C@H](c3ccc(C#Cc4ccccc4)cc3)[C@@H]2C1,3.7
O=C(c1ccncc1)N1C[C@@H]2N[C@H](C1)C2c1ccc(-c2ccncc2)cc1 (stereo not given in full),3.2
Cc1cccc(-c2ccc([C@H]3[C@@H](CO)N4C(=O)CN(C(=O)c5ccccc5)C[C@@H]34)cc2)c1,-2.5
Cc1ccccc1-c1ccc([C@H]2[C@@H](CO)N3CCCCN(C(=O)Nc4ccc(F)cc4)C[C@H]23)cc1,-7.1*
Cc1noc(C)c1NC(=O)Nc1ccc2c(c1)C(=O)N(C)[C@@H]1CC[C@H](CC(=O)N[C@H]3CCN(Cc4ccccc4)C3)O[C@@H]1CO2,-0.21
Cc1cccc(-c2ccc([C@@H]3[C@H]4CN(C(=O)c5ccncc5)CCCCN4[C@H]3CO)cc2)c1,-17*
C[C@H](CO)N1C[C@H](C)[C@H](CN(C)Cc2ccc(Oc3ccccc3)cc2)Oc2ccc(N(C)C)cc2C1=O,-4.2*
O=C(CN1CCOCC1)N1CC(=O)N2[C@H](CO)[C@@H](c3ccc(-c4cccc(F)c4)cc3)[C@@H]2C1,-1.9
O=C(NCC1CC1)[C@@H]1[C@@H](CO)[C@@H]2Cn3c(ccc(-c4ccccc4F)c3=O)[C@H]1N2Cc1cncnc1,0.058
CN(C)C(=O)C[C@H]1C[C@@H]2c3cc(NC(=O)Nc4ccc(F)cc4)ccc3O[C@@H]2[C@H](CO)O1,1.2
COc1ccccc1-c1ccccc1[C@H]1[C@@H](C#N)N(C(=O)C2CCC2)[C@@H]1CO,1.2
Cc1ccc(-c2ccc([C@H]3[C@H](CO)N4C(=O)CN(C(=O)c5ccncc5)C[C@@H]34)cc2)cc1,-3.2*
COc1ccccc1-c1ccc([C@@H]2[C@H](C#N)N(C(=O)C3CC3)[C@H]2CO)cc1,-5.9*
O=C(NC1CCCCC1)N1C[C@@H]2N[C@H](C1)C2c1ccc(-c2ccc(F)cc2)cc1 (stereo not given in full),2.2
CC(C)NC(=O)N1[C@@H]2CNC[C@H]1C2c1ccc(-c2ccc(C#N)cc2)cc1 (stereo not given in full),3.9
CCC(=O)NC[C@@H]1[C@@H](c2ccccc2)[C@@H](CO)N1C(=O)C1CC1,4.1
SMILES,IDE exosite FP
Cn1cnc(S(=O)(=O)N2CCCCN3[C@H](C2)[C@H](c2ccc(-c4ccc(F)cc4)cc2)[C@@H]3CO)c1,2.9
O=C(C[C@@H]1CC[C@H](NC(=O)c2ccc3c(c2)OCO3)[C@@H](CO)O1)NCc1ccc(Oc2ccccc2)cc1,2.9
C/C=C/c1ccc(C2[C@H]3CNC[C@@H]2N3S(=O)(=O)c2cn(C)cn2)cc1 (stereo not given in full),3.9
O=C(Cc1cccnc1)N1CC(=O)N2[C@H](CO)[C@H](c3ccc(C#CC4CC4)cc3)[C@@H]2C1,1.2
O=C(Cc1ccccn1)N1CC(=O)N2[C@H](CO)[C@H](c3ccc(C#CC4CC4)cc3)[C@H]2C1,2.2
O=C(C[C@@H]1CC[C@H]2NC[C@H](O)COC[C@@H]2O1)N1CCc2ccccc2C1,1.3
c1ccc(-c2ccc([C@H]3[C@H]4CNC[C@@H]3N4Cc3cc(-c4ccccc4)on3)cc2)cc1,0.12
